These results are taken from PubChem BioAssay (NCI).

Compounds without any hit were thinned out: in the full panel of roughly 83,000, 20% have a hit.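 Negative percent growth values reflect cell death: -40 means 40% of the cells present at the start died, and -100 means all died.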 Unmarked numbers belong to inactive results. The source made the active and inactive calls. How the source made its calls: active means growth percent below 10; inactive means the rest.

Holding throughout (test): NCI-60 one-dose screen, 48 h (100 = growth as untreated, 0 = no growth, -100 = all killed)
For assay [1], the system named is NCI-H23 lung. Particulars: 10 µM unless noted.
Assay [2] concerns NCI-H226 lung. Particulars: 10 µM unless noted.
The subject of assay [3] is NCI-H322M lung. The note with it: 10 µM unless noted.
Assay [4] concerns NCI-H460 lung. The note with it: 10 µM unless noted.
Assay [5] concerns HOP-92 NSCLC. The note with it: 10 µM.
The test system of assay [6] is NCI-H522 lung. The note with it: 10 µM.
In assay [7] the test system is A549/ATCC NSCLC. Particulars: 10 µM unless noted.
Assay [8] concerns 786-0 renal. The note with it: 10 µM unless noted.
In assay [9] the test system is COLO 205 colon. The note with it: 10 µM unless noted.
The subject of assay [10] is DU-145 prostate. The note with it: 10 µM unless noted.
The test system of assay [11] is K-562 leukemia. Particulars: 10 µM unless noted.
Assay [12] relates to MALME-3M melanoma. Particulars: 10 µM unless noted.
Assay [13] concerns MDA-MB-231 breast. The note with it: 10 µM unless noted.
Assay [14] has as its system RXF 393 renal. Particulars: 10 µM unless noted.
The subject of assay [15] is SF-268 CNS. Particulars: 10 µM unless noted.
Assay [16] has as its system SF-295 CNS. Particulars: 10 µM unless noted.
For assay [17], the system named is SF-539 CNS. Particulars: 10 µM unless noted.
Assay [18] deals with UACC-257 melanoma. Particulars: 10 µM unless noted.
The test system of assay [19] is M14 melanoma. The note with it: 10 µM unless noted.

As for `CC(=O)Nc1nc(C)c(C(=O)NNC(=O)Nc2ccccc2)s1`, the growth is 102% in [1]; 7.19% (active) in [2]; 120% in assay [3]; 108% in assay [4]; 60.6% in [5]; 64.5% in assay [6]. Moreover, the growth in assay [7] was 99.1%; in assay [8], 110%; in assay [9], 105%; in assay [10], 101%; in [11], 114%; in [12] it was 126%. The growth in assay [13] is 89.6%; in assay [14], 121%; in assay [15], 99.8%; in assay [16], 116%; in assay [17], 99.4%; in assay [18], 116%. The growth in [19] was 107%.
For `CCCCCCCCC1OC1CCCCCCCC(=O)O` (configuration not stated), the growth in [1] was 100%; in assay [2], 92%; in assay [3], 102%; in assay [4], 99.1%; in assay [5] it was 87.8%; in [6] it was 97.7%. For the same molecule, the growth is 91.9% in assay [7]; 100% in [8]; 105% in assay [9]; 116% in [10]; 116% in assay [11]; 90.1% in [12]. Besides, the growth in assay [13] is 94.6%; in assay [14] it was 101%; in assay [15], 107%; in assay [16] it was 97.4%; in assay [17], 93.5%; in assay [18] it was 95.3%. In addition, the growth in [19] was 105%.
With `COC1NC(Cl)=C(C#N)C(C#N)(C#N)C1(C)C` (configuration not stated), the growth in [1] was 108%; in assay [2], 108%; in assay [3] it was 121%; in assay [4], 114%; in assay [5], 97.2%; in [6], 104%. Besides, the growth in assay [7] is 109%; in assay [8] it was 87.2%; in assay [9] it was 124%; in assay [10], 94.2%; in assay [11], 77.1%; in assay [12], 146%. In addition, the growth in assay [13] was 88.6%; in assay [14] it was 3.25% (active); in [15], 122%; in assay [16], 115%; in assay [17] it was 92.3%; in assay [18], 102%. Besides, the growth in assay [19] is 59.1%.
`OCC(O)C(O)CC1SCCS1` (configuration not stated): the growth in assay [1] is 97.3%; in assay [2] it was 91.9%; in [3], 109%; in assay [4] it was 108%; in assay [5] it was 104%; in assay [6], 96.6%. For the same molecule, the growth in assay [7] was 101%; in [8], 96%; in [9], 106%; in assay [10], 108%; in assay [11], 83%; in [12], 101%. Further, the growth was 114% in assay [13]; 102% in assay [14]; 99.4% in [15]; 104% in assay [16]; 103% in [17]; 105% in assay [18]. The growth in [19] is 97.9%.
As for `CCN(CC)CCCC(C)Nc1c(C)cnc2cc(Cl)c(C)cc12` (configuration not stated), the growth is 91.9% in [1]; 96.2% in assay [2]; 87.6% in assay [3]; 90.2% in [4]; 70.4% in [5]; 82.3% in [6]. Also, the growth was 103% in assay [7]; 64.7% in [8]; 72.2% in assay [9]; 91.7% in assay [10]; 3.57% (active) in [11]; 110% in assay [12]. Besides, the growth was 73.5% in [13]; 69.3% in [14]; 87.6% in assay [15]; 84.8% in assay [16]; 72.3% in assay [17]; 112% in assay [18]. In addition, the growth in assay [19] is 7.11% (active).
As for `C/C(=N\Nc1cccc(Cl)n1)c1ccccn1`, the growth in assay [1] was 16.8%; in assay [2], -3.86% (active); in assay [3] it was 23.7%; in [4], 5.39% (active); in assay [5] it was 40.5%; in assay [6] it was 24.6%. Moreover, the growth was 9.19% (active) in assay [7]; 8.33% (active) in assay [8]; 10.6% in [9]; 23.3% in [10]; 6.59% (active) in assay [11]; 21.6% in assay [12]. Besides, the growth in assay [13] is 36.8%; in [14] it was 24%; in assay [15], 12.8%; in assay [16], 0.34% (active); in assay [17], 1.72% (active); in [18], 2.3% (active). Also, in assay [19], the growth was -23.8% (active).
Turning to `CCCCCCCCc1ccc(OCCOCC[N+](C)(C)CC)cc1` (tested in a mixture with another compound), the growth is 26.8% in [1]; 56.5% in assay [2]; 94% in assay [3]; 39.9% in assay [4]; 6.23% (active) in assay [5]; 3.68% (active) in assay [6]. In addition, the growth in assay [7] was 69.5%; in assay [8], 87.8%; in [9] it was -42.1% (active); in [10], 64.5%; in assay [11], 22.8%; in assay [12] it was -19.9% (active). For the same molecule, the growth is 22.2% in [13]; 50.3% in assay [14]; 23% in assay [15]; 97.2% in [16]; 18.4% in [17]; 12.9% in assay [18]. In addition, the growth in [19] was 44.5%.
As to `CCOc1ccc(/C=N/NC(=O)c2cccc3ccccc23)cc1OCC`, the growth is 92.3% in assay [1]; 96.7% in assay [2]; 119% in assay [3]; 101% in [4]; 68.5% in [5]; 87.4% in [6]. The growth was 96.6% in assay [7]; 102% in [8]; 110% in [9]; 106% in assay [10]; 80.7% in assay [11]; 114% in assay [12]. Moreover, the growth is 96% in assay [13]; 109% in assay [14]; 108% in [15]; 89.1% in assay [16]; 105% in [17]; 109% in [18]. For the same molecule, the growth in assay [19] is 123%.
